Source: PubChem
HPGD inh – blocks human HPGD enzyme activity; Potency, µM, usual class: inhibitors; purified HPGD, NADH fluorescence kinetic, PGE2 substrate; AID 894; 150,000 tested, 4.3% active
Target sequence (P15428 whole entry, looked up): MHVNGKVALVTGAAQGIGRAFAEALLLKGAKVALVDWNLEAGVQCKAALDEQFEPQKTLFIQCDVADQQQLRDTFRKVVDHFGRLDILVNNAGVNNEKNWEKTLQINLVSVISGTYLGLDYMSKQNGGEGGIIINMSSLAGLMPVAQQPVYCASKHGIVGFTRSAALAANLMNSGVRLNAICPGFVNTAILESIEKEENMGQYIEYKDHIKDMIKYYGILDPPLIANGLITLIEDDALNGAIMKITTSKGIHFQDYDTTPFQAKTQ
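20 nM HPGD preincubated 15 min at room temperature with compound in 50 mM Tris-HCl pH 8, 0.01% Tween 20. Started with 1 mM NAD+ and 30 uM prostaglandin E2; NADH fluorescence (360/450 nm) read 5 times over 30-s intervals, last minus first.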
PNC inhibitor – inhibitors of perinucleolar compartment assembly | activity change (PNC), negative = inhibition, % at 10 µM | AID 2417 | 140,000 tested, 3.1% active | PC3M PTB-GFP, PNC prevalence imaging, 16 h; hits give low values;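 active means readout at or below -70, meaning at least 70% loss of cells showing the perinucleolar compartment, a nuclear body marking cancer cells; inconclusive means readout between -30 and a set limit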
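Read-out is percentage of cells bearing a perinucleolar compartment, from automated 20x imaging of fixed, Hoechst-stained PC3M PTB-GFP cells. Cells were seeded 4 h, then exposed 16 h to compound (23 nl of library stock) in duplicate plates.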
HttQ103 aggreg – reduces HttQ103-GFP aggregates in PC12 cells | PC12 HttQ103-GFP aggregates, Acumen cytometry, 40 h | Potency, µM (top dose mostly 46.1 µM), actives largely listed as inhibitors | 220,000 tested, 1.1% active; active means well fitted curve in the direction sought with a large enough effect; inconclusive means small, poorly fitted or top-dose-only effect, or another doubt; inactive means no such curve, though single readings can be large; an effect the other way counts as inactive or inconclusive; further: nearly all actives have a fitted effect of over 60% in size
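Aggregate formation scored by laser-scanning cytometer (488 excitation, 500–530 emission) in lysed PC12 cells expressing Q103-GFP after 100 nM tebufenozide induction; library tested in dose series, with ATPLite reagent added in the multiplex.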
HTT cytoprotect – protects HTT-Q103 PC12 cells, measured by ATP; PC12 HTT-Q103 induced, cytoprotection, ATP luminescence, 40 h; AID 1471; 230,000 tested, 0.14% active; Potency, µM (top dose mostly 56.4 µM), most hits filed as activators; active means well fitted curve in the direction sought with a large enough effect; inconclusive means small, poorly fitted or top-dose-only effect, or another doubt; inactive means no such curve, though single readings can be large; an effect the other way counts as inactive or inconclusive; further: nearly all actives have a fitted effect of over 45% in size
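Readout: ATPlite luminescence (ATP level). Model: stable PC12, inducible Htt exon1 Q103-GFP. Inducer: tebufenozide, 100 nM final. Compounds: dose series. No G418 in medium.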
RGS12 GoLoco inh – inhibitors of human Gai1-RGS12 GoLoco interaction (red fluorophore) | Potency, µM (doses to about 61.6 µM), most hits filed as inhibitors | Gai1:RGS12 GoLoco peptide FP, rhodamine, 10 min | 230,000 tested, 0.44% active; active means well fitted inhibition curve with a large enough effect, not every such curve was filed as active; inactive means no such curve, though single readings can be large or run the other way; further: nearly all actives have a fitted effect of over 30% in size
ALDH1A1 inh – ALDH1A1 (human) enzyme inhibition | P00352 | Purified ALDH1A1, NADH fluorescence, propionaldehyde substrate | Potency, µM (titrated, usually from 75.3 µM), hits mostly inhibitors | 220,000 tested, 7.3% active | AID 1030
Target sequence (P00352 whole entry, looked up): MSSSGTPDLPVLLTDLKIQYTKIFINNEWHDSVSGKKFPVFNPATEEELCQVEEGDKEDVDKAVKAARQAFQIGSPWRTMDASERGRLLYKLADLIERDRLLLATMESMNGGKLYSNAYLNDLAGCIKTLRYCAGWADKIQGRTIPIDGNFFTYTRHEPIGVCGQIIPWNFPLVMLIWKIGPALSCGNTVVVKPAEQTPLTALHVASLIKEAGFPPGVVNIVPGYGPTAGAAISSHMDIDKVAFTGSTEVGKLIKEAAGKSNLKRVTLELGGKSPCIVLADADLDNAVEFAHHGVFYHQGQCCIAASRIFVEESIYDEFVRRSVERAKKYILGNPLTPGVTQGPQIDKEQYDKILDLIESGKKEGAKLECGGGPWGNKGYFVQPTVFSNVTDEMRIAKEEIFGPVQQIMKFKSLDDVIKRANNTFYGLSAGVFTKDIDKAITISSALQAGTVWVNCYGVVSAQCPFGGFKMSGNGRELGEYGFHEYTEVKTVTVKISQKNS
Hits are given with their value; – = inactive; ? = inconclusive; · = no result given; [ ] = another dose, or the depositor's remark. Rows were chosen to be rich in hits. Some 11% of all compounds tested hit in one or more screens of this group. Unless noted, the call rests on the fitted dose curve; in most records, active means well fitted inhibition curve with a large enough effect (not every such curve was filed as active); inconclusive means small, poorly fitted or top-dose-only effect, or another doubt; inactive means no such curve, though single readings can be large or run the other way.

SMILES | HPGD inh | PNC inhibitor | HttQ103 aggreg | HTT cytoprotect | RGS12 GoLoco inh | ALDH1A1 inh
CCN(CC(=O)NC(c1ccccc1)c1ccccc1)Cc1nc2ccccc2c(=O)[nH]1 | – | – | – | – | – | 18µM
CCNC(=S)N/N=C1\C(=O)c2cccc3cccc1c23 | – | – | – | – | – | 10µM
NC1(C(=O)NC2(C(=O)O)CCCC2)CCCC1 | – | · | · | –[10 µM] | –[14.2 µM] | –[13.5 µM]
CCc1ccc(NC(=O)c2onc(C)c2Cl)cc1 | – | – | – | – | – | –
O=C(CC1C(=O)NCCN1C(=O)Nc1ccccc1)Nc1ccc(F)cc1 (stereo not drawn) | · | · | –[9.22 µM] | –[10 µM] | – | –
COc1ccc(-c2[nH]ncc2CN2CCCCCCC2)c(OC)c1 | · | · | – | – | – | –
COC(=O)c1ccc(CSc2nnnn2-c2ccccc2)o1 | – | – | – | – | – | 7.1µM
COCCNC(=O)CSc1nc2ccccc2c(=O)n1CCC(=O)NCCc1ccc(OC)c(OC)c1 | · | · | – | – | – | 14.1µM
CCCCCC(=O)NC(=S)Nc1cccc(C(C)=O)c1 | 14µM | – | – | –[10 µM] | – | ?
CC(C)(C)NC(=O)CN(C(=O)Cn1nnc(-c2ccccc2F)n1)c1cccc2c1CCCC2 | – | – | – | – | – | –
COC(=O)CCC(=O)N1CCCC(CNS(=O)(=O)c2ccc(OC)cc2)C1 (stereo not drawn) | · | · | –[9.22 µM] | –[10 µM] | – | 8.91µM
CC(=O)N/C(=C\c1ccccc1)C(=O)OCC(=O)N1CCCCCC1 | · | ? | – | –[10 µM] | · | 11µM
Cc1cccc(NCC(=O)NNC(=S)Nc2ccccc2)c1 | · | · | –[9.22 µM] | –[10 µM] | – | 14.1µM
CC[n+]1c(/C=C/C=C/N(C(C)=O)c2ccccc2)sc2ccccc21 | – | – | – | – | – | 3.55µM
O=C(Cn1cnc2ccccc2c1=O)Nc1cccc(-c2nnc3n2CCCCC3)c1 | – | ? | – | – | – | –
CN1CCN(C(=O)c2cnn3c(C(F)(F)F)cc(-c4cccs4)nc23)CC1 | ? | – | – | · | – | ?
COc1cccc(NC(=O)CSc2nc3c(oc4ccccc43)c(=O)[nH]2)c1 | 16µM | – | – | · | – | –
COC(=O)c1ccc(C=O)cc1 | – | · | · | – | – | 8.91µM
O=C(NCc1cccs1)C1CCCCC1 | 14µM | ? | – | – | – | –
Nc1ncnc2c1nc(Br)n2[C@@H]1O[C@H]2COP(=O)(O)O[C@@H]2[C@H]1O | · | · | · | –[1.9 µM] | · | ·
CC(=O)Nc1ccc(NC(=O)CN(c2cc(Cl)ccc2Cl)S(C)(=O)=O)cc1 | · | · | 31.6µM | – | – | –
Cc1ccccc1NC(=O)c1cc(N)ccc1N1CCCCC1 | – | ? | – | –[10 µM] | – | 10µM
COc1ccc(S(=O)(=O)N2CCC(C(=O)Nc3ccc(F)cc3)CC2)c2cccnc12 | · | · | – | – | – | ?
CC(=O)N1CCC2(CCCN(c3ccccc3)C2)CC1 | – | · | · | – | – | –
COC(=O)CCCC[C@@H]1SC[C@@H](NC(=O)OC)[C@@H]1NC(=O)OC | – | – | – | –[1.9 µM] | – | –
SMILES | HPGD inh | PNC inhibitor | HttQ103 aggreg | HTT cytoprotect | RGS12 GoLoco inh | ALDH1A1 inh
Cc1ccc(/C=C/C(=O)N2CCN(c3cccc(C(F)(F)F)c3)CC2)cc1 | – | – | – | –[10 µM] | – | –
O=C(NCCC1=CCCCC1)C1CCN(C(=O)Cc2ccccc2)CC1 | · | · | –[9.22 µM] | –[10 µM] | – | 5µM
O=C1CC(N2CCN(c3ccccc3)CC2)C(=O)N1c1ccc2c(c1)OCO2 (stereo not drawn) | · | · | – | – | – | –
Cc1ccccc1C(=O)Nc1cccc(-c2ccc3nncn3n2)c1 | · | · | – | – | – | 14µM
CN(C)c1ncnc2ccc(-c3ccoc3)cc12 | · | · | · | – | – | 28µM
O=c1c2ccccc2nc(-c2ccccc2)n1Cc1ccco1 | – | ? | – | – | – | ?
CC(=O)c1c(C)[nH]c(C2=NNC(=NC(C)(C)C)SC2)c1C | · | · | – | – | – | 11.2µM
O=C(CCc1nnc(-c2ccc3c(c2)OCO3)o1)NC(c1cccnc1)C(F)(F)F (stereo not drawn) | · | · | –[9.22 µM] | –[10 µM] | – | –
O=S(=O)(c1ccccc1)N1CCC[C@@]2(CCN(c3ncccn3)C2)C1 | – | · | · | ? | – | ?
O=C(Nc1ccc(N2CCCC2)cc1)c1cccc(F)c1 | – | – | – | –[10 µM] | – | –
CCNC(=S)N1CCN(C(c2ccccc2)c2ccccc2)CC1 | – | – | ? | –[10 µM] | – | 3.2µM
COC1=CC(=O)C=C(OC)C1=O | – | · | · | – | 20µM | –
CCN1CCCC1CN(Cc1cc2ccc(C)c(C)c2[nH]c1=O)C(=O)Nc1ccccc1OC (stereo not drawn) | – | – | – | – | – | 13µM
CNC(=O)c1ccsc1NC(=O)c1ccc(S(=O)(=O)N2CCCc3ccccc32)cc1 | ? | – | – | · | – | ?
Clc1ccccc1-c1nc2nc3ccccc3nc2n1-c1ccc2c(c1)OCO2 | – | ? | – | · | – | 11µM
CCCc1cc(=O)[nH]c(SCc2cc(C(=O)OC)c(C)o2)n1 | 16µM | – | – | – | – | –
CCCn1nnnc1SCC(=O)NCc1ccc2c(c1)OCO2 | – | – | 0.0158µM | –[10 µM] | – | ?
Cc1ccccc1Nc1cc(=O)oc2ccccc12 | – | – | – | – | – | 14.1µM
Cc1ccc(-c2csc3n[nH]c(=S)n23)cc1 | 28.2µM | ? | – | –[10 µM] | – | ?
Cn1c(=O)c2c(ncn2CCOC(=O)C(C)(C)Oc2ccc(Cl)cc2)n(C)c1=O | · | · | – | ? | · | ·
COc1ccccc1OCCCN1C(=O)C(=O)c2cccc(C)c21 | · | · | –[9.22 µM] | –[10 µM] | – | –
Cc1ccc(NC(=S)NCC2CCN(C(C)c3ccccc3)C2)cc1C (stereo not drawn) | · | · | – | – | – | –
O=C(c1ccc(S(=O)(=O)N2CCCCC2)cc1)N1CCCc2ccccc21 | – | – | ? | – | – | ?
COc1cccc(C2=CC(c3ccc(N(C)C)cc3)n3ncnc3N2)c1 (stereo not drawn) | – | ? | ? | –[0.074 µM] | – | 10µM
CCn1nnnc1SCC(=O)N1CCCc2ccccc21 | – | – | – | –[10 µM] | – | 3.55µM
SMILES | HPGD inh | PNC inhibitor | HttQ103 aggreg | HTT cytoprotect | RGS12 GoLoco inh | ALDH1A1 inh
Nc1nc(SCc2ccc([N+](=O)[O-])cc2)c2ncn([C@@H]3O[C@@H](CO)[C@@H](O)[C@H]3O)c2n1 | · | · | · | –[1.9 µM] | · | ·
COc1ccc(CCC(C)Nc2ccccc2F)cc1 (stereo not drawn) | – | – | – | –[10 µM] | – | –
CCNC(=S)N1CCN(Cc2ccccc2)CC1 | · | · | – | – | – | 16µM
O=C(Nc1ccc2c(c1)OCO2)c1ccc(Br)s1 | – | – | – | –[0.074 µM] | – | –
COc1ccc(CNC(=O)CN(Cc2ccc(Cl)cc2)S(=O)(=O)c2ccccc2)cc1 | – | ? | ? | – | – | 2.2µM
Clc1ccccc1CN(Cc1ccco1)Cc1nnnn1C1CCCC1 | – | ? | – | –[1.9 µM] | – | –
CN(C)C=Nc1ccccc1C1C=NNC1=O (stereo not drawn) | · | · | –[9.22 µM] | –[10 µM] | – | ·
COc1ccc(C(C#N)C2(C)OCCO2)cc1OC (stereo not drawn) | – | – | 2.5µM | – | – | 11µM
